Structures can show the parent of a compound that is named as a salt. In all, about 5,300 compounds went through this assay and about 130 (2.5%) showed an effect of 50% or more. The sample holds strong results, similar compounds and a random draw of the others, so the mix is not that of the screen.

The subject of this assay is M. mycetomatis strain mm55. As to conditions: primary screen, metabolic activity vs growth control; 96 h, 2 µM; inhibitor.
`NCC(=O)O` [ONC0001985, glycine]: the “% viability” value is recorded as 104.5%.

Turning to `CCCC[C@H](NC(C)=O)C(=O)N[C@H]1CC(=O)NCCCC[C@@H](C(=O)O)NC(=O)[C@H](Cc2c[nH]c3ccccc23)NC(=O)[C@H](CCCN=C(N)N)NC(=O)[C@@H](Cc2ccccc2)NC(=O)[C@H](Cc2cnc[nH]2)NC1=O` [ONC0002156, bremelanotide acetate], the “% viability” value is given as 73.73%.

As to `CC(C)OC(=O)CNC(=O)[C@H](CS)NC(=O)CC[C@H](N)C(=O)O` [ONC0002985, glutathionemonoisopropylester], the “% viability” value is recorded as 70.59%.

For the compound `O=C(NCCN1CCC2(CC1)C(=O)NCN2c1cccc(F)c1)c1ccc(F)c(F)c1` [ONC0004390, ml298], the “% viability” value stood at 135.4%.

For the compound `Nc1ncnc2c1ncn2[C@H]1O[C@@H](C(=O)N2CCN(CC(=O)Nc3cccc4c3CNC4=O)CC2)[C@H](O)[C@@H]1O` [ONC0001619, eb47], the “% viability” value turned out to be 55.83%.

In the case of `CCCCCC(O)c1cccc(OCc2ccc3ccccc3n2)c1` (centres unmarked) [ONC0005481, rev5901 l655238], the “% viability” value is reported as 92.78%.

Take `CCCCCCCCCCCC1=C(O)C(=O)C=C(O)C1=O` [ONC0001079, embelin]: the “% viability” value turned out to be 49.47%.

For `O=C(C[C@H]1NCCC[C@@H]1O)Cn1cnc2cc(Br)c(Cl)cc2c1=O` (racemic) [ONC0004939, halofuginone], the “% viability” value is listed as 90.07%.

On to `COc1cc([S+](C)[O-])ccc1-c1nc2ncccc2[nH]1` (stereo not drawn) [ONC0002956, sulmazole], for which the “% viability” value stood at 88.35%.

As for `CC(C)=CCC/C(C)=C/CC/C(C)=C/CCC(O)OC/C=C(\C)CCC=C(C)C` (centres unmarked) [ONC0000430, geranylfarnesylacetate gefarnate], the “% viability” value was found to be 66.04%.

Take `CCn1c(=O)n([C@H]2CCCN(c3nccc(-c4cc5ccccc5o4)n3)C2)c2ccccc21` [ONC0001458, tcf2]: the “% viability” value was determined as 58.53%.

On to `NC1=N[C@H]2[C@H](CCCCC(=O)O)SC[C@H]2N1` [ONC0003635, 2iminobiotin], for which the “% viability” value came to 86.51%.

Take `C[C@@H]1CC2C3CCC4=CC(=O)C=C[C@]4(C)[C@@]3(F)[C@@H](O)C[C@]2(C)[C@@]1(O)C(=O)CO` (some centres unmarked) [ONC0000416, dexamethasone]: the “% viability” value was determined as 62.67%.

For `O=C(O)c1cc(/N=N/c2ccc(S(=O)(=O)Nc3ccccn3)cc2)ccc1O` [ONC0000599, sulfasalazine], the “% viability” value was 109.1%.

Turning to `O=C(O)/C=C\c1c[nH]cn1` [ONC0002668, cisurocanic acid], the “% viability” value worked out at 45.73%.

Take `O=C(Nc1ccc(Cl)nc1)c1ccc(Cl)cc1` [ONC0002468, ica110381]: the “% viability” value is listed as 70.91%.

Take `Cc1c(N)nc([C@H](CC(N)=O)NC[C@H](N)C(N)=O)nc1C(=O)N[C@H](C(=O)N[C@H](C)[C@@H](O)[C@H](C)C(=O)N[C@H](C(=O)NCCc1nc(-c2nc(C(=O)NCCC[S+](C)C)cs2)cs1)[C@@H](C)O)[C@@H](O[C@@H]1O[C@@H](CO)[C@@H](O)[C@H](O)[C@@H]1O[C@H]1O[C@H](CO)[C@@H](O)[C@H](OC(N)=O)[C@@H]1O)c1c[nH]cn1` [ONC0004316, bleomycin sulfate]: the “% viability” value turned out to be 4.137%.

Consider `O=C(Nc1ccc([N+](=O)[O-])cc1Cl)c1cc(Cl)ccc1O` [niclosamide], for which the “% viability” value is reported as 70.84%.

As for `O=C1O[C@@H](CO)[C@H](O)[C@@H](O)[C@@H]1O` [ONC0003123, gluconolactone], the “% viability” value worked out at 67.77%.

For `O=C(O)[C@@H](c1ccc(OCc2ccc3ccccc3n2)cc1)C1CCCC1` [ONC0005557, veliflapon], the “% viability” value is reported as 76.74%.

As to `COc1ccc(CCO[C@@H]2CCCC[C@H]2N2CC[C@@H](O)C2)cc1OC` [ONC0001796, vernakalant hydrochloride], the “% viability” value is given as 98.02%.

Turning to `CC(=O)N[C@@H](CS)C(=O)O` [ONC0000337, acetylcysteine], the “% viability” value stood at 67.99%.

`CCCN1C[C@@H](NS(=O)(=O)N(CC)CC)C[C@@H]2Cc3c(O)cccc3C[C@H]21` [ONC0000942, quinagolide hydrochloride]: the “% viability” value was 65.37%.

With `c1ccc(NCc2ccc(CNc3ccccn3)cc2)nc1` [ONC0004550, wz 811], the “% viability” value turned out to be 63.57%.

For the compound `CC[C@@]1(O)C(=O)OCc2c1cc1n(c2=O)Cc2c-1nc1cc(F)c(C)c3c1c2[C@@H](N)CC3.CS(=O)(=O)O` [ONC0003668, exatecan mesylate], the “% viability” value amounted to 59.4%.

For `C[N+]1(C)CCC(OC(=O)C(c2ccccc2)c2ccccc2)CC1` [ONC0003592, 4damp], the “% viability” value is 92.53%.

As for `CC(=O)[C@H]1CC[C@H]2[C@@H]3CC=C4C[C@@H](O)CC[C@]4(C)[C@H]3CC[C@]12C` [ONC0003199, pregnenolone], the “% viability” value is listed as 77.25%.

With `Nc1ncn([C@H]2C[C@H](O)[C@@H](CO)O2)c(=O)n1` [ONC0003115, decitabine], the “% viability” value came out at 79.17%.

For `O=c1[nH]cnc2c([C@@H]3N[C@H](CO)[C@@H](O)[C@H]3O)c[nH]c12` [ONC0001813, forodesine hydrochloride], the “% viability” value was determined as 95.12%.

Regarding `O=C1Nc2c(ccc(Cl)c2Cl)C1=NO` [ONC0002536, ns309], the “% viability” value amounted to 65.12%.

As for `CC(C)S(=O)(=O)NC[C@H](C)c1ccc(-c2ccc(CCNS(C)(=O)=O)cc2)cc1` [ONC0000792, mibampator], the “% viability” value is given as 65.07%.

As to `CCCCCCCCCC(=O)OCCN1CCN(CCCN2c3ccccc3Sc3ccc(C(F)(F)F)cc32)CC1` [ONC0003289, fluphenazine decanoate], the “% viability” value came to 48.22%.

`CC1(C)Oc2ccc(C#N)cc2[C@H](N(Cc2ncc[nH]2)c2ccc(Cl)cc2)[C@H]1O` [ONC0001872, bms191095]: the “% viability” value came out at 47.09%.

In the case of `CCOC(=O)Nc1cc2c(c(N)n1)NC(c1ccccc1)=C(C)N2` [ONC0002128, mivobulin], the “% viability” value amounted to 3.846%.

`C[C@H](N[C@@H](CCc1ccccc1)C(=O)O)C(=O)N1CCC[C@H]1C(=O)O` [ONC0003897, enalaprilat]: the “% viability” value is reported as 70.49%.

Regarding `O=C(O)Cc1ccc(OCCNC[C@H](O)c2ccccc2)cc1` [ONC0001068, zd2079], the “% viability” value is on record as 36.58%.

Regarding `NC(=O)c1nc(F)c[nH]c1=O` [ONC0003386, favipiravir], the “% viability” value came out at 85.13%.

As to `O=C(O)/C(Cc1ccccc1[N+](=O)[O-])=N/Nc1nc(-c2ccc(Cl)c(Cl)c2)cs1` [ONC0005147, 4egi1], the “% viability” value is on record as 73.1%.

Take `Nc1nc(=O)n([C@H]2C[C@H](O)[C@@H](CO)O2)cc1F` [ONC0004119, 5fluoro2deoxycytidine]: the “% viability” value came to 7.324%.

For `CCC(=O)NO` [ONC0002308, zami633], the “% viability” value worked out at 45.69%.

Take `CC1C[C@H]2[C@@H]3CCC4=CC(=O)C=C[C@]4(C)[C@@]3(Cl)[C@@H](O)C[C@]2(C)[C@@]1(O)C(=O)CO` (some centres unmarked) [ONC0000301, beclomethasone]: the “% viability” value was determined as 73.26%.

Consider `FCc1ccc(OCCOc2ccc(Cl)cc2Cl)c(Cl)n1` [ONC0000095, cym50260], for which the “% viability” value is listed as 81.52%.

Regarding `COc1ccc(NS(=O)(=O)c2ccc(I)cc2)cc1N1CCN(C)CC1` [ONC0001661, sb258585], the “% viability” value came to 76.38%.

In the case of `Cc1cn([C@@H]2C[C@@H](O)[C@H](CO)O2)c(=O)[nH]c1=O` [ONC0004416, telbivudine sebivo tyzeka], the “% viability” value came out at 98.41%.

`O=C(O)/C=C/c1c[nH]cn1` [ONC0003737, cisurocanicacid]: the “% viability” value was 146.4%.

For the compound `CO[C@H]1C[C@H](O[C@H]2CC[C@@]3(C)[C@H](CC[C@@H]4[C@@H]3CC[C@]3(C)[C@@H](C5=CC(=O)OC5)[C@@H](OC(C)=O)C[C@]43O)C2)O[C@@H](C)[C@@H]1O` [ONC0000896, oleandrin], the “% viability” value is given as 70.17%.

As to `O=C(Nc1cc(C(F)(F)F)cc(C(F)(F)F)c1)c1cc(Cl)ccc1O` [IKK2 inhibitor V (IMD-0354), IMD-0354], the “% viability” value came out at 2.589%.

With `CC[C@@H]1C(=O)N(C)c2cnc(Nc3ccc(C(=O)NC4CCN(C)CC4)cc3OC)nc2N1C1CCCC1` [ONC0004589, bi 2536], the “% viability” value was found to be 63.71%.

Take `NS(=O)(=O)OC[C@@H]1C[C@@H](n2ccc3c(N[C@H]4CCc5ccccc54)ncnc32)C[C@@H]1O` [ONC0001277, pevonedistat hydrochloride]: the “% viability” value turned out to be 68.15%.

Take `Cc1ccc2c(Br)cc(Br)c(OC(=O)c3ccccc3)c2n1` [Broxaldine]: the “% viability” value came out at 3.407%.

Consider `c1ccc(-c2ncc(CN3CCN(c4ncccn4)CC3)[nH]2)cc1` [ONC0000007, ngd941], for which the “% viability” value is 130.5%.

Regarding `COc1cccc2c1C(=O)c1c(O)c3c(c(O)c1C2=O)C[C@@](O)(C(=O)CO)C[C@@H]3O[C@H]1C[C@H](N)[C@@H](O)[C@H](C)O1` [ONC0004636, epirubicin hydrochloride], the “% viability” value is recorded as 92.65%.

On to `O=C1CN(/N=C/c2ccc(-c3ccc([N+](=O)[O-])cc3)o2)C(O)=N1` [ONC0003073, dantrolene], for which the “% viability” value turned out to be 104.9%.

Regarding `Cc1c(N)nc([C@H](CC(N)=O)NC[C@H](N)C(N)=O)nc1C(=O)N[C@H](C(=O)N[C@H](C)[C@@H](O)[C@H](C)C(=O)N[C@H](C(=O)NCCc1nc(-c2nc(C(=O)NCCCNCCCCN)cs2)cs1)[C@@H](C)O)[C@@H](O[C@@H]1O[C@@H](CO)[C@@H](O)[C@H](O)[C@@H]1O[C@@H]1O[C@H](CO)[C@@H](O)[C@H](OC(N)=O)[C@@H]1O)c1cnc[nH]1` [ONC0002990, bleomycetin], the “% viability” value amounted to 3.217%.

As for `COC(=O)c1ccccc1O` [ONC0003750, methylsalicylate], the “% viability” value is reported as 102.4%.

Consider `CCC(O)(CC(N)=O)c1ccccc1` (centres unmarked) [ONC0003599, 3hydroxy3phenylpentanamide], for which the “% viability” value is 105.2%.

As to `CN(C)[C@@H]1C(=O)C(C(N)=O)C(=O)[C@@]2(O)C(=O)C3C(=O)c4c(O)ccc(Cl)c4[C@@H](O)[C@H]3C[C@@H]12` (some centres unmarked) [ONC0000432, demeclocycline hydrochloride], the “% viability” value stood at 77.24%.

Take `CCC(C/C=C/c1ccccc1)(c1ccccc1)N(C)CC1CC1` (centres unmarked) [ONC0003075, igmesine]: the “% viability” value was 61.21%.

`CCCCCCOc1nsnc1C1=CCCN(C)C1.O=C(O)C(=O)O` [ONC0001841, xanomeline oxalate]: the “% viability” value is recorded as 152.3%.

On to `COC(=O)[C@@]12OC[C@]34[C@H]([C@@H](O)[C@@H]1O)[C@@]1(C)CC(=O)C(O)=C(C)[C@@H]1C[C@H]3OC(=O)[C@H](OC(=O)/C=C(\C)C(C)C)[C@@H]24` [ONC0001105, bruceantin], for which the “% viability” value is 72.53%.

Consider `Cc1nc2cc(-n3ncc(C(=O)c4cc5ccccc5[nH]4)c3N)ccc2[nH]1` [ONC0004455, ch5183284 debio1347], for which the “% viability” value is listed as 110.2%.

Regarding `CN1CC[C@@]2(C)c3cc(O)ccc3N(C)[C@@H]12` [ONC0002771, eseroline], the “% viability” value was 104.2%.

For the origin of these results see article PMC12670160, “A drug-repurposing screen of FDA- and EMA-approved drugs identifies two NF-κB inhibitors active against eumycetoma” (Journal of Antimicrobial Chemotherapy, 2025).
